# Several values for one entry are separate records, joined by “and”; a condition that tells them apart may be missing. Identical values can stand only once. Results filed as inconclusive are left out. Activity calls are given as the source filed them. How the source made its calls, unless noted: active means hit-call score of the fitted dose curve at least 0.9, where 1 is the maximum; inconclusive means response in the unintended direction; inactive means score below 0.9.
# Assays:
# [1] = molecular target: Nucleoli Translocation, AR (gene 367) (UniProt P10275); experiment: UPITT_HCI_U2OS_AR_TIF2_Nucleoli_Antagonist: University of Pittsburgh U2OS Androgen Receptor-Transcriptional Intermediary Factor 2 (AR-TIF2) Antagonism High Content Imaging Assay for Nucleoli Translocation (AID 2283997)
# Procedure, shortened: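 Measured quantity was AR-RFP fluorescence localized to nucleoli in engineered U2OS cells also bearing TIF2-GFP, acquired on automated high-content imagers. Primary testing used 20 uM compound; actives were confirmed in triplicate wells.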
# [2] = molecular target: Nucleoli Translocation, AR (gene 367) (UniProt P10275); experiment: UPITT_HCI_U2OS_AR_TIF2_Nucleoli_Agonist: University of Pittsburgh U2OS Androgen Receptor-Transcriptional Intermediary Factor 2 (AR-TIF2) Agonism High Content Imaging Assay for Nucleoli Translocation (AID 2283998)
# Procedure, shortened: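 RFP-AR / GFP-TIF2 cells; cpds diluted in serum-free medium; single-point screen 20 uM final (0.2% DMSO), actives confirmed in triplicate; conc-response 0.195–50 uM final (0.5% DMSO). Readout: nucleolar red fluorescence, positive direction vs DMSO.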
# [3] = molecular target: Ratio of Nucleoli Translocation and Cytoplasm, AR (gene 367) (UniProt P10275); experiment: UPITT_HCI_U2OS_AR_TIF2_Nucleoli_Cytoplasm_Ratio_Antagonist: University of Pittsburgh U2OS Androgen Receptor-Transcriptional Intermediary Factor 2 (AR-TIF2) Antagonism High Content Imaging Assay for Ratio of Nucleoli Translocation and Cytoplasm (AID 2283999);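 further: antagonists lower the DHT-driven ratio of nucleolar to cytoplasmic red signal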
# Procedure, shortened: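 U2OS cells expressing RFP-tagged human AR and GFP-tagged TIF2; compounds tested at 20 uM final (0.2% DMSO) in primary screen, 0.195–50 uM (0.5% DMSO) for concentration response. Readout: nucleolar-to-cytoplasmic red fluorescence ratio by high-content imaging, fitted relative to DHT.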
# [4] = molecular target: Ratio of Nucleoli Translocation and Cytoplasm, AR (gene 367) (UniProt P10275); experiment: UPITT_HCI_U2OS_AR_TIF2_Nucleoli_Cytoplasm_Ratio_Agonist: University of Pittsburgh U2OS Androgen Receptor-Transcriptional Intermediary Factor 2 (AR-TIF2) Agonism High Content Imaging Assay for Ratio of Nucleoli Translocation and Cytoplasm (AID 2284000);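 further: hits raise the red nucleolar to cytoplasm ratio above vehicle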
# Procedure, shortened: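 Read-out first: nucleolar-to-cytoplasm ratio of red (AR-RFP) signal, quantified by high-content imaging in U2OS cells co-expressing TIF2-GFP. Activity is scored as signal increase over DMSO. Single-point screening used 20 uM final (0.2% DMSO).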
# [5] = CCTE_Harrill_HTTr_Apoptosis_DMEM_12hr: (Pilot) CCTE's 12-hour Apoptosis Assessment for the High-Throughput Transcriptomics (HTTr) Platform, in MCF-7 cells cultured in DMEM + 10% fetal bovine serum, Harrill Lab (AID 2283982; active means hit-call score of the fitted dose curve at least 0.9, where 1 is the maximum; inactive means score below 0.9)
# Text: This is a cell-based assay that evaluates apoptosis using high content imaging to evaluate activation of caspase-3/7 using the CellEvent Caspase 3/7 Green detection reagent in 384-well format.One of seven assay components measured from the CCTE_Harrill_HTTr_Apoptosis assay. This was part of a pilot experiment. This is a cell-based assay that evaluates apoptosis in MCF-7 cells cultured in DMEM + 10% fetal bovine serum. High content imaging is used to evaluate activation of caspase-3/7 using the CellEvent Caspase 3/7 Green detection reagent. Measurements are taken at 12 hours after chemical dosing in 384-well format.The assay component endpoint CCTE_Harrill_HTTr_Apoptosis_DMEM_12hr was analyzed with bidirectional fitting relation to DMSO as the negative control and baseline of activity. Using a type of viability reporter, gain-of-signal activity can be used to evaluate activation of caspase-3/7 using the CellEvent Caspase 3/7 Green detection reagent to understand changes in apoptosis. To generalize the intended target to other relatable targets, this assay endpoint is annotated to cell cycle, where the subfamily is apoptosis.
# (§1) Chemicals were tested in MCF7 cells in an eight point dilution series with a twelve hour exposure duration.
# [6] = CCTE_Harrill_HTTr_Apoptosis_DMEM_24hr: (Pilot) CCTE's 24-hour Apoptosis Assessment for the High-Throughput Transcriptomics (HTTr) Platform, in MCF-7 cells cultured in DMEM + 10% fetal bovine serum, Harrill Lab (AID 2283983; active means hit-call score of the fitted dose curve at least 0.9, where 1 is the maximum; inactive means score below 0.9)
# Procedure, shortened: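 MCF-7 cells in DMEM + 10% FBS, eight-point dilution series, 24 h exposure. Caspase-3/7 activation imaged by high-content imaging with CellEvent Caspase 3/7 Green. Bidirectional curve fitting against DMSO baseline.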
# [7] = CCTE_Harrill_HTTr_Apoptosis_PRF_DMEM_6hr: (Pilot) CCTE's 6-hour Apoptosis Assessment for the High-Throughput Transcriptomics (HTTr) Platform, in MCF-7 cells cultured phenol red-free DMEM + 10% charcoal-stripped fetal bovine serum, Harrill Lab (AID 2283984; active means hit-call score of the fitted dose curve at least 0.9, where 1 is the maximum; inactive means score below 0.9)
# Procedure, shortened: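 MCF-7 cells in phenol red-free DMEM + 10% charcoal-stripped FBS, eight-point dilution series, 6 h exposure. Caspase-3/7 activation imaged by high-content imaging with CellEvent Caspase 3/7 Green; bidirectional fit versus DMSO baseline.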
# [8] = CCTE_Harrill_HTTr_Apoptosis_PRF_DMEM_12hr: (Pilot) CCTE's 12-hour Apoptosis Assessment for the High-Throughput Transcriptomics (HTTr) Platform, in MCF-7 cells cultured in phenol red-free DMEM + 10% charcoal-stripped fetal bovine serum, Harrill Lab (AID 2283985; active means hit-call score of the fitted dose curve at least 0.9, where 1 is the maximum; inactive means score below 0.9)
# Text: (§2) This is a cell-based assay that evaluates apoptosis using high content imaging to evaluate activation of caspase-3/7 using the CellEvent Caspase 3/7 Green detection reagent in 384-well format.One of seven assay components measured from the CCTE_Harrill_HTTr_Apoptosis assay. This was part of a pilot experiment. This is a cell-based assay that evaluates apoptosis in MCF-7 cells cultured in phenol red-free DMEM + 10% charcoal-stripped fetal bovine serum. High content imaging is used to evaluate activation of caspase-3/7 using the CellEvent Caspase 3/7 Green detection reagent. Measurements are taken at 12 hours after chemical dosing in 384-well format.The assay component endpoint CCTE_Harrill_HTTr_Apoptosis_PRF_DMEM_12hr was analyzed with bidirectional fitting relation to DMSO as the negative control and baseline of activity. Using a type of viability reporter, gain-of-signal activity can be used to evaluate activation of caspase-3/7 using the CellEvent Caspase 3/7 Green detection reagent to understand changes in apoptosis. To generalize the intended target to other relatable targets, this assay endpoint is annotated to cell cycle, where the subfamily is apoptosis.
# as §1
# [9] = CCTE_Harrill_HTTr_Apoptosis_PRF_DMEM_24hr: (Pilot) CCTE's 24-hour Apoptosis Assessment for the High-Throughput Transcriptomics (HTTr) Platform, in MCF-7 cells cultured in phenol red-free DMEM + 10% charcoal-stripped fetal bovine serum, Harrill Lab (AID 2283986; active means hit-call score of the fitted dose curve at least 0.9, where 1 is the maximum; inactive means score below 0.9)
# Text: as §2, with “24” for “12”, “CCTE_Harrill_HTTr_Apoptosis_PRF_DMEM_24hr” for “CCTE_Harrill_HTTr_Apoptosis_PRF_DMEM_12hr”
# Chemicals were tested in MCF7 cells in an eight point dilution series with a twenty-four hour exposure duration.
# DIO1 (gene 1733) = experiment: CCTE_GLTED_hDIO1: CCTE's human Deiodinase 1 (DIO1) Inhibition Assay, Great Lakes Toxicology and Ecology Division (GLTED) Lab (AID 2283987);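 further: isolated human DIO1 enzyme in a cell-free setup rather than cells; enzyme activity read as free iodide liberated from substrate via Sandell-Kolthoff colorimetry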
# Procedure, shortened: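 Steps: human DIO1 enzyme plus test chemical, 3 h incubation; free iodide then quantified in a second Sandell-Kolthoff step by absorbance. DMSO served as negative control and baseline.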
# Nucleoli Translocation, AR (gene 367), sequence (P10275 whole entry, looked up): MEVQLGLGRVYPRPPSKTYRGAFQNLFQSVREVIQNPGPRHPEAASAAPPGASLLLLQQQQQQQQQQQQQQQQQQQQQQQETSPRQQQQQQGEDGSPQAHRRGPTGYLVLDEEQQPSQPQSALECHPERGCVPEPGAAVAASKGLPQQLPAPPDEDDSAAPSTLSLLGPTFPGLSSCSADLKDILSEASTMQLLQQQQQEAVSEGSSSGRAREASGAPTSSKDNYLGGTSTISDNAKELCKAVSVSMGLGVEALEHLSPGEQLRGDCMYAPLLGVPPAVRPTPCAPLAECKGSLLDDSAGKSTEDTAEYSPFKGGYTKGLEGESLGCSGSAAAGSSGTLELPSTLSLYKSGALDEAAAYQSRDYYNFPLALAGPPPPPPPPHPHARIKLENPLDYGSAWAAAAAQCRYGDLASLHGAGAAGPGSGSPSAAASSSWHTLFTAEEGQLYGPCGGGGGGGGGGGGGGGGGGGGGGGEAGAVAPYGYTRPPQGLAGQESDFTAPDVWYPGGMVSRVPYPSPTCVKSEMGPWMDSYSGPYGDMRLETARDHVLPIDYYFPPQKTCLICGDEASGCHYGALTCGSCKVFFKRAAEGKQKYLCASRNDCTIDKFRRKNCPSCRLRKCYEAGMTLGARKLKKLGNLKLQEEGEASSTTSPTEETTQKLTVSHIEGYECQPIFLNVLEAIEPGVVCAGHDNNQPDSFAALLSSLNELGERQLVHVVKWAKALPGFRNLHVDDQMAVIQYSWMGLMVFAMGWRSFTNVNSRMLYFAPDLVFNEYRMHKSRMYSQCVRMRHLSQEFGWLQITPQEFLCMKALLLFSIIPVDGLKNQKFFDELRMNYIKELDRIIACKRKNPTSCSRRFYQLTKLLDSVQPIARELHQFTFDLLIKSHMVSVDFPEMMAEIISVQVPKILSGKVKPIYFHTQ
# Ratio of Nucleoli Translocation and Cytoplasm, AR (gene 367), sequence (P10275 whole entry, looked up): as above
smiles,measurement,setting,value
Cc1ccccc1CO[C@@H]1C[C@@]2(C(C)C)CC[C@]1(C)O2,outcome,[1],inactive
same,outcome,[2],inactive
same,outcome,[3],inactive
same,outcome,[4],inactive
CC(C)(c1ccccc1)c1ccc(O)cc1,outcome,[5],inactive
same,outcome,[6],inactive
same,outcome,[7],inactive
same,outcome,[8],inactive
same,outcome,[9],inactive
CCC(=O)O[C@H]1CC[C@H]2[C@@H]3CCC4=CC(=O)CC[C@]4(C)[C@H]3CC[C@]12C,AC50,[2],0.00109 µM (active)
same,AC50,[4],0.000508 µM (active)
O=C(N[C@H]1CN2CCC1CC2)c1cc2ccoc2cn1,outcome,[1],inactive
same,outcome,[2],inactive
same,outcome,[4],inactive
c1ccc(-c2ccccc2)cc1,outcome,[1],inactive
same,outcome,[2],inactive
CCNc1nc(NC(C)C)nc(SC)n1,outcome,[1],inactive
C=CC(=O)NCNC(=O)C=C,outcome,[1],inactive
same,outcome,[2],inactive
same,outcome,[3],inactive
same,outcome,[4],inactive
CCCCCCCCCc1ccc(O)cc1,AC50,DIO1 (gene 1733),90.3 µM (active)
CCOC(=O)C(O)(c1ccc(Cl)cc1)c1ccc(Cl)cc1,AC50,[1],13.3 µM (active)
same,AC50,[2],50 µM (active)
same,outcome,[3],inactive
same,AC50,[4],70.3 µM (active)
CCCCCCCCOC(=O)c1ccccc1C(=O)OCCCCCCCC,outcome,[1],inactive
same,outcome,[3],inactive
O=C(NC(=O)c1c(F)cccc1F)Nc1cc(Cl)c(OC(F)(F)C(F)F)c(Cl)c1,outcome,[1],inactive
same,outcome,[2],inactive
same,outcome,[3],inactive
same,outcome,[4],inactive
CCC(C)(c1ccc(O)cc1)c1ccc(O)cc1,outcome,[5],inactive
same,outcome,[6],inactive
same,outcome,[7],inactive
same,outcome,[8],inactive
same,outcome,[9],inactive
O=C(O)C(F)(F)C(F)(F)C(F)(F)C(F)(F)C(F)(F)C(F)(F)C(F)(F)C(F)(F)C(F)(F)F,AC50,DIO1 (gene 1733),103 µM (active) and 70.6 µM (active)
c1cc2ccc3cccc4ccc(c1)c2c34,outcome,[1],inactive
same,outcome,[2],inactive
same,outcome,[3],inactive
same,outcome,[4],inactive
CC#Cc1cc(C)nc(Nc2ccccc2)n1,AC50,DIO1 (gene 1733),27 µM (active)
CC1=C2C[C@H]3[C@@H](CC=C4C[C@@H](O)CC[C@@]43C)[C@@H]2CC[C@]12O[C@@H]1C[C@H](C)CN[C@H]1[C@H]2C,outcome,[1],inactive
same,outcome,[2],inactive
same,outcome,[3],inactive
same,outcome,[4],inactive
CCCCCCCCCC[N+](C)(C)CCCCCCCCCC,AC50,DIO1 (gene 1733),40.7 µM (active)
NS(=O)(=O)C(F)(F)C(F)(F)C(F)(F)C(F)(F)C(F)(F)C(F)(F)C(F)(F)C(F)(F)F,AC50,DIO1 (gene 1733),26.8 µM (active)
same,AC50,[1],82.7 µM (active)
same,AC50,[2],30.9 µM (active)
same,outcome,[3],inactive
same,AC50,[4],32 µM (active)
